In the library only some 12% were active in any assay of this set; here they are far more common.
ALDH1A1 block = qHTS Assay for Inhibitors of Aldehyde Dehydrogenase 1 (ALDH1A1); hit rate 7.3% among 220,000; AID 1030, 2008; Purified ALDH1A1, NADH fluorescence, propionaldehyde substrate; Potency, µM (series often up to 75.3 µM), without a hit: at the top dose activity, negative = inhibition, hits mostly inhibitors; active = well fitted inhibition curve with a large enough effect, not every such curve was filed as active; inconclusive = small, poorly fitted or top-dose-only effect, or another doubt; inactive = no such curve, though single readings can be large or run the other way;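 note: potency is the fitted concentration of half-maximal effect; plate controls were no enzyme wells and a reference inhibitor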
Sfp PPTase inh = qHTS Assay for Inhibitors of Bacillus subtilis Sfp phosphopantetheinyl transferase (PPTase); hit rate 3.5% among 310,000; AID 1490, 2009; 4'-phosphopantetheinyl transferase ffp (Bacillus subtilis), Q9F4F7; Potency, µM, for the others: largest response in the series, negative = inhibition, most hits filed as inhibitors; Biochemical Sfp PPTase activity, qHTS;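 note: the enzyme is Sfp with the accession as filed and its product quenches rhodamine fluorescence; potency is the fitted concentration of half-maximal effect; 0% = enzyme reaction without inhibitor and -100% = no enzyme wells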
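Compounds were incubated with enzyme (final 15 nM) for 15 min at room temperature before substrate addition started the reaction. Fluorescence at 525 nm excitation, 598 nm emission was recorded immediately and after 30 minutes.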
RORgamma inh = qHTS for inhibitors of ROR gamma transcriptional activity | Nuclear receptor ROR-gamma (Mus musculus), P51450 | Drosophila S2 Gal4-RORgamma UAS-luciferase reporter, 20 h | Potency, µM (highest dose often 53.6 µM), inactives show at the top dose activity change, negative = inhibition, actives largely listed as inhibitors | hit rate 5.4% among 310,000 | AID 2551, 2010; note: potency is the fitted concentration of half-maximal effect; nearly all actives have a fitted effect of over 60% in size
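Compounds are pin-transferred onto Drosophila Schneider cells expressing a copper-inducible Gal4–ROR gamma transactivation domain fusion. After 1 hr, copper sulfate is added to 700 uM final; luciferase is read 20 hr later.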
VP16 counter = VP16 counterscreen qHTS for inhibitors of ROR gamma transcriptional activity. Drosophila S2 Gal4-VP16 UAS-luciferase, luminescence, 20 h. AID 2546, 2010. Potency, µM (top dose mostly 53.6 µM), inactives show at the highest dose activity, negative = inhibition, usual class: inhibitors. hit rate 3.5% among 310,000;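 note: Gal4-VP16 expression switched on by copper sulfate through the metallothionein promoter; potency is the fitted concentration of half-maximal effect; nearly all actives have a fitted effect of over 50% in size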
PLK1 PBD block = qHTS for Inhibitors of PLK1-PDB (polo-like kinase 1 - polo-box domain): Primary Screen. hit rate 2.8% among 360,000. Potency, µM, without a hit: max response, negative = inhibition, hits mostly inhibitors. AID 720504, 2013. Plk1 PBD binding of FITC phosphopeptide, fluorescence polarization; note: potency is the fitted concentration of half-maximal effect; series mostly up to about 57 µM; nearly all actives have a fitted effect of over 65% in size
Target sequence (P53350 whole entry, looked up, the tested form may be a part): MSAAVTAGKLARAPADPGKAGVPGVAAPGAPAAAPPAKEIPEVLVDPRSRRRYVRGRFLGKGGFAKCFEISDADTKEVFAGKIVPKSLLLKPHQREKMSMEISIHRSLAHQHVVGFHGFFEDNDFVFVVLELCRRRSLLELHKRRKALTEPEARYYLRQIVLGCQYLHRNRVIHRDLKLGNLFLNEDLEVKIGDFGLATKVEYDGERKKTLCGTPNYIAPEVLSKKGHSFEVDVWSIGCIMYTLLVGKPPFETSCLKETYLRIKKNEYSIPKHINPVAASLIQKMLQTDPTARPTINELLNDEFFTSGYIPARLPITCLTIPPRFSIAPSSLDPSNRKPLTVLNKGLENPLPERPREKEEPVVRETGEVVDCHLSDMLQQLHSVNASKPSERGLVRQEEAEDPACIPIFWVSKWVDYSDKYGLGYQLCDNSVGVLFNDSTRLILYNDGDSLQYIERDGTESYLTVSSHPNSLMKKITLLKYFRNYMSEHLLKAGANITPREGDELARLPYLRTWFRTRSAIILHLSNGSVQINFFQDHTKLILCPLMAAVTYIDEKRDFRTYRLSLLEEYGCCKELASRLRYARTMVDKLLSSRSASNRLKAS
Sfp inh conf = Confirmation qHTS Assay for Inhibitors of Bacillus subtilis Sfp phosphopantetheinyl transferase (PPTase); Sfp PPTase enzymatic assay, qHTS titration; Potency, µM (doses to about 114 µM), for inactives: at the highest dose activity change, negative = inhibition, usual class: inhibitors; shares compounds with Sfp PPTase inh; hit rate 79% among 380;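 note: potency is the fitted concentration of half-maximal effect; plate controls were uninhibited Sfp reaction for no effect and no enzyme control for full effect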
Sfp gel assay = Gel-Based Assay for Inhibitors of Bacillus subtilis Sfp phosphopantetheinyl transferase (PPTase) | shares compounds with Sfp PPTase inh | purified Sfp, gel-based phosphopantetheinylation read-out | Potency, µM, hits mostly inhibitors | hit rate 20% among 210 | AID 2707, 2010;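 active = potency below 100 µM; inconclusive = dose-dependent response but potency above 100 µM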;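 note: band intensities scaled against SCH202676 control wells before curve fitting; potency is an IC50 for inhibitors of Sfp transfer activity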
The depositor's hits bear a star; i = inactive; ? = inconclusive; / = no result given; ! = not confirmed by another sample; [ ] = remark or other dose. Unless noted, calls come from the whole dose curve; as a rule, active = well fitted curve in the direction sought with a large enough effect; inconclusive = small, poorly fitted or top-dose-only effect, or another doubt; inactive = no such curve, though single readings can be large; an effect the other way counts as inactive or inconclusive. Unless noted, % is set by controls: 0 for no effect and ±100 for the full control effect.

SMILES	ALDH1A1 block	Sfp PPTase inh	RORgamma inh	VP16 counter	PLK1 PBD block	Sfp inh conf	others
COc1ccc(CNc2nc3ccccc3n2CCN2CCOCC2)cc1	6%	13%	-9%	-3%	-14%	/
O=c1[nH]c2ccccc2n1CCCOc1ccccc1	-10%	4%	41%	3%	-3%	/
CCOC(=O)c1c(NC(=O)c2ccccc2Cl)sc2c1CCc1ccccc1-2	?	11µM*	4%	1%	6.7µM*	9.4µM*
COc1ccc(CCC(=O)Nc2cccc(S(=O)(=O)N3CCCCCC3)c2)cc1OC	/	/	/	/	-11%	/
CN1CCN(C(c2cccnc2)c2ccc3cccnc3c2O)CC1 (stereo not given)	1.9µM*	2.8µM*	2%	-5%	19µM*	42µM*
Cc1cnc(CNc2ncnc3ccc(-c4ccccc4C#N)cc23)cn1	-9%	5%	5%	-16%	/	/
Cc1cc(O)c(C2=Nc3ccccc3SC(c3ccc(Cl)cc3)C2)c(=O)o1 (stereo not given)	3%	14µM*	-15%	20%	-26%	53µM*	Sfp gel assay=?
Cn1c(SCC(=O)c2cc3ccccc3o2)nnc1-c1ccccc1	28µM*	13µM*	?	?	?	53µM*
CC1(c2nc3ccccc3[nH]2)CCC(=O)N1C1CC1 (stereo not given)	/	/	/	/	7%	/
CCc1ccc(OCc2ccccc2C(=O)Nc2ccc3nc(C)cc(N)c3c2)cc1	-5%	13µM*	11µM*	?	/	47µM*
CCOC(=O)c1c(NC(=O)c2ccccc2)sc2c1CCc1ccccc1-2	?	1.3µM*	-14%	-13%	6.7µM*	13µM*
O=C1NC(c2ccccc2)(C(F)(F)F)SC2=CCCCCN12 (stereo not given)	?	20µM*	-24%	-7%	-5%	47µM*	Sfp gel assay=i
CCOc1ccccc1N1CCN(CC(=O)Nc2cc(C)on2)CC1	10%	16%	-12%	0%	-6%	/
Cc1cn([C@H]2C[C@H](O)[C@@H](CNC(=O)[C@H](N)Cc3cn(COCc4ccccc4)cn3)O2)c(=O)[nH]c1=O	/	/	/	/	-1%	/
CC(C)=CCC/C(C)=C/CO/N=C1/C[C@@H](O)[C@@H](O)[C@@H]2[C@@H]3C(=O)N(Cc4ccccc4)C(=O)[C@H]3CC[C@H]12	2%[13.5 µM]	-5%	-2%[10 µM]	-4%[10 µM]	/	/
Cc1sc2nc(SCc3nc(-c4cccs4)no3)n(-c3ccccc3)c(=O)c2c1C	6%	4µM*	34%	?	-2%	5.9µM*	Sfp gel assay=i
COc1ccccc1CNS(=O)(=O)c1c(C)cc(C)cc1C	/	/	/	/	4%	/
COC(=O)Cn1c(-c2ccc(OC)cc2)c(-c2ccc(OC)cc2)nnc1=O	/	50µM*	-28%	-23%	-4%	8%
CCOc1ccc(C(=O)CC(NCc2cccs2)C(=O)O)cc1 (stereo not given)	?	11µM*	4.5µM*	13µM*	-28%	37µM*
CCOC(=O)c1sc(NC(=O)c2ccccc2)cc1C	?	-3%	?	-4%	1%	/
COCCN1C[C@@H](CO)O[C@@H](n2cnc3c(NCCN(C)C)ncnc32)C1	/	/	/	/	8%	/
COC(=O)c1[nH]c2ccccc2c1NC(=O)Oc1ccccc1	?	11µM*	22%	6%	?	?
Cc1c(N)c(C(C)(C)C)cc(C(C)(C)C)c1[N+](=O)[O-]	-10%	9%	4%	4%	-4%	/
CC(C)(C)c1cc(CCC(=O)NCc2ccccn2)cc(C(C)(C)C)c1O	/	7%	40%	3%	-1%	/
Cc1ccc(S(=O)(=O)N2C[C@H]3[C@H]4C(=O)N(Cc5ccccc5)C(=O)[C@H]4CC(=O)[C@H]3[C@@H]2c2ccccc2)cc1	/	/	/	/	-7%	/
SMILES	ALDH1A1 block	Sfp PPTase inh	RORgamma inh	VP16 counter	PLK1 PBD block	Sfp inh conf	others
COc1cccc(C(C#N)NCCCNC(C#N)c2cccc(OC)c2OC)c1OC (stereo not given)	/	/	/	/	-3%	/
Clc1ccccc1CSc1nc2ccncc2[nH]1	?	56µM*	34%	-5%	?	?	Sfp gel assay=?
CCC(=O)N1CCCC1(C)C(=O)Nc1ccc(C)c(C)c1 (stereo not given)	/	/	/	/	3%	/
CC(C)C[C@@H]1O[C@H](C(C)C)Cc2[nH][nH]c(=O)c21	/	/	/	/	-3%	/
FC(F)(F)c1cccc(CN2CCN(c3ncccn3)CC2)c1	/	/	/	/	2%	/
NC(=O)c1cccc(N)c1	?	-7%	-20%	2%	/	/
CC(=O)Nc1ccc2c(c1)C(=Nc1ccc(C(=O)O)cc1)c1ccccc1-2	-4%[13.5 µM]	/	/	/	/	/
CSc1nc2ccc3nc(NC(=O)c4ccc(Cl)s4)sc3c2s1	3%	-1%	-8%	-6%	-8%	/
COC(=O)Oc1nsnc1N1CCOCC1	4µM*	13µM*	0%	-11%	2.7µM*	11µM*
Cc1sc(NC(=O)c2ccccc2)c(C(=O)c2ccccc2)c1C	5µM*	13µM*	12%	-4%	6.7µM*	13µM*
O=C(c1cccc(F)c1)N1CCC2(CCCN(Cc3ccccc3)C2)CC1	8%	14%	-25%	-11%	/	/
COC(=O)N1C2=C(c3ccccc3[C@@H]1CC(=O)Nc1ccc3cc4ccccc4cc3c1)[C@@H]1C(=O)N(c3ccccc3)C(=O)[C@@H]1[C@H](C)C2	-5%[13.5 µM]	23%	/	/	/	/
COC(=O)C(CC(=O)c1ccc(Br)cc1)n1ccnc1 (stereo not given)	0.45µM*	1.6µM*	0.63µM*	1µM*	/	8.3µM*
CCOC(=O)Cc1nnc(NC(=O)c2ncn[nH]2)s1	1%	14µM*	-18%	2%	-6%	-4%	Sfp gel assay=i
O=C(NCc1ccccc1)c1cc(C2CCCCN2C(=O)c2cccs2)on1 (stereo not given)	/	/	/	/	-10%	/
NC(=O)N1c2ccccc2CC(=O)c2ccccc21	8%	35µM*!	3%	3%	-19%	47µM*	Sfp gel assay=i
CCOC(=O)c1c(-c2ccc(C)o2)csc1NC(=O)CSc1nnnn1-c1ccccc1	1.6µM*	3.5µM*	11µM*	7.9µM*	-29%	9.4µM*
N[C@@H](Cc1ccccc1)c1nnc2sc(SCc3ccccc3)nn12	28µM*	45µM*	-38%	-1%	-19%	66µM*
Cc1cc(NC(=O)CN2C(=O)CC(c3ccco3)Sc3ccccc32)no1 (stereo not given)	14µM*	2.5µM*	?	?	-16%	15µM*	Sfp gel assay=i
